# Test results as given in PubChem BioAssay (EPA / NIEHS).
# The source made the active and inactive calls. The calls were made as follows: active = hit-call score of the fitted dose curve at least 0.9, where 1 is the maximum; inactive = score below 0.9.
# Assay: CCTE_Padilla_ZF_Score.Swim_bladder: CCTE's 144 Hour Post-fertilization zebrafish Assay Score for Swim Bladder Malformation, Padilla Lab (AID 2284408)
# Procedure: CCTE_Padilla_ZF_Phenotype_Score is a whole embryo, multiplexed assay using zebrafish ova exposed for 144 hours post fertilization on a 96-well plate.CCTE_Padilla_ZF_Score.Swim_bladder is one of one assay component(s) measured or calculated from the CCTE_Padilla_ZF_Phenotype_Score assay. It is designed to make measurements of zebrafish development as detected with brightfield microscopy of developing zebrafish embryos.Data from the assay component CCTE_Padilla_ZF_Score.Swim_bladder was analyzed into 1 assay endpoints. This assay endpoint, CCTE_Padilla_ZF_Score.Swim_bladder, was analyzed in the positive analysis fitting direction relative to DMSO as the negative control and baseline of activity. Using a type of viability reporter, gain-of-signal activity can be used to understand changes in developmentals as they relate to the whole embryo. To generalize the intended target to other relatable targets, this assay endpoint is annotated to the zebrafish development intended target family, where the subfamily is swim bladder morphogenesis.
# Zebrafish husbandry: Wild type adult zebrafish (Danio rerio; undefined outbred stock obtained from Aquatic Research Organisms, Hampton, NH, 03842) were housed in an AAALAC-approved animal facility at 28C with a 14:10 h light: dark cycle (lights on at 08:30 h). Adult fish (2-3 females per male; density = 15-20 adults per tank) were kept in one of several 9-liter (L) flow-through colony tanks (Aquaneering Inc., San Diego, CA). All adults in a colony tank were placed in a 2 L (static) breeding tank (Aquatic Habitats, Apopka, FL) one hour prior to light onset. Typically, adults from two to three colony tanks were mated on the same day. Two hours after light onset the adults were returned to the colony tank. All embryos were gathered from each breeder tank, pooled, and placed in a 28C water bath for 2 h, followed by two washes with 0.06% bleach (v/v) in 10% Hanks' Balanced Salt Solution (13.7 mM NaCl 0.54 mM KCl, 25 uM Na2HPO4, 130 uM CaCl2 100 um MgSO4 and 420 um NaHCO3,), hereafter referred to as Hanks' solution, for 5 min in order to remove any residual bacteria or fungi. Immediately following washing, the embryos were examined, and healthy embryos were separated from dead or unfertilized eggs and moved into fresh Hanks'. Chemical exposures: Zebrafish embryos were exposed in 96-well plates. Between 6- and 8-hours post fertilization (hpf), healthy embryos (with chorions) were transferred, one embryo per well, into 96 well (0.5 mL) microtiter plates (Cell Culture-Treated, Flat-Bottom Microplate 96 well [Corning Costar, Kennebunk, ME; Cat 09-761-145]) filled with 200 uL of Hanks' solution. A random number generator was used to assign the order in which the rows of embryos were plated in 96 well plates each week. After plating, the embryos were dosed with 0.8 uL of the chemical dosing solution then immediately sealed with AlumaSeal II (Excel Scientific Inc, Victorville, CA) to prevent volatilization of the chemicals, and then placed in a leakproof secondary container. These containers were placed in an incubator maintained on a 14:10 h light: dark cycle at 26C for rearing. On 5 dpf, live larvae were gently moved out of the plate with test chemicals and into a new 96 well mesh plate (Millipore Corp., Bedford, MA) with just the Hanks' solution. Once within the mesh well plate, the animals were rinsed with 400 uL of fresh Hanks' three times, and then the plates were covered with a non-adhesive material (Microseal A, BioRad, Hercules, CA), plate lid added, and then plate sides wrapped in Parafilm (PM992, Bermis Company, Neenah, WI), and returned to the incubator. […]
Compound,outcome,AC50
O=C(F)C(F)(F)C(F)(F)C(F)(F)C(=O)F,inactive,–
FC1(F)C=CC(F)(F)C1(F)F,inactive,–
FCOC(C(F)(F)F)C(F)(F)F,inactive,–
O=C1OC(=O)C(F)(F)C1(F)F,inactive,–
O=P(O)(O)CCC(F)(F)C(F)(F)C(F)(F)C(F)(F)C(F)(F)C(F)(F)F,inactive,–
FC(F)(F)C1(F)C(F)(F)C(F)(F)C(F)(F)C(F)(C(F)(F)F)C1(F)F (centres undefined),inactive,–
FC(F)(F)C1(F)C(F)(F)C(F)(F)C(F)(F)C1(F)F,inactive,–
O=C(CC(=O)C(F)(F)C(F)(F)C(F)(F)F)c1cccs1,–,2.41 µM (active)
NC(C(F)(F)F)C(F)(F)F,inactive,–
C=CC(=O)OCCC(F)(F)C(F)(F)C(F)(F)C(F)(F)C(F)(F)C(F)(F)C(F)(F)C(F)(F)F,inactive,–
COC(=O)C(F)(F)C(F)(F)C(F)(F)C(F)(F)C(F)(F)F,inactive,–
O=CC(F)(F)C(F)(F)C(F)(F)F,inactive,–
O=C(O)CCC(F)(F)C(F)(F)C(F)(F)C(F)(F)C(F)(F)F,–,10.9 µM (active)
C=CC(F)(F)C(F)(F)C(F)(F)C(F)(F)F,inactive,–
FC(OC(F)(F)C(F)(F)C(F)(F)F)C(F)(F)F (centres undefined),inactive,–
O=CC(F)(F)C(F)(F)C(F)(F)C(F)F,inactive,–
FC(F)(F)N1C(F)(F)C(F)(F)OC(F)(F)C1(F)F,inactive,–
O=C(O)CCC(F)(F)C(F)(F)C(F)(F)C(F)(F)C(F)(F)C(F)(F)F,–,10.4 µM (active)
O=C(OC(=O)C(F)(F)C(F)(F)F)C(F)(F)C(F)(F)F,inactive,–
CN(CCO)S(=O)(=O)C(F)(F)C(F)(F)C(F)(F)C(F)(F)C(F)(F)C(F)(F)C(F)(F)C(F)(F)F,inactive,–
O=C(O)C(F)(F)OC(F)(F)C(F)(F)OC(F)(F)C(F)(F)OC(F)(F)C(F)(F)C(F)(F)C(F)(F)F,–,3.2 µM (active)
OCC(F)(F)C(F)(F)C(F)(F)C(F)(F)C(F)(F)C(F)(F)C(F)(F)C(F)(F)C(F)(F)C(F)(F)C(F)(F)F,inactive,–
O=P(O)(O)CCC(F)(F)C(F)(F)C(F)(F)C(F)(F)C(F)(F)C(F)(F)C(F)(F)C(F)(F)F,–,10 µM (active)
FC(F)=C(F)C(F)(F)C(F)(F)C(F)(F)C(F)F,inactive,–
